CDC25B-CDK2 inh: human CDC25B-CDK2/CyclinA binding inhibition | z-score (test concentration not listed) | AID 1259370 | HTRF CDC25B-CDK2/CyclinA binding, anti-His/anti-Flag; hits give high values | actives 0.72% (n = 94,000) | P30305+P24941; in the data active = z-score above about 3.2
HIV TAR-Tat: HIV-1 TAR-Tat binding disruption; HIV-1 TAR RNA, Tat peptide displacement FRET; hits give high values; z-score (concentration not given with the values); actives 0.6% (n = 100,000); AID 1259389; active = z-score of 3 or more in at least 2 runs
The depositor's hits bear a star; nt = no result shown. Rows were chosen to be rich in hits. Some 0.9% of all compounds tested hit in one or more screens of this group.

SMILES | CDC25B-CDK2 inh | HIV TAR-Tat
Cc1ccccc1N1CSC2=C(C#N)C(c3ccc(F)cc3)CC(=O)N2C1 (stereo not drawn) | 4.4* | -1.9
CCc1noc2nc(C)nc(N3CCCC(C(=O)NC4CC4)C3)c12 (stereo not drawn) | nt | 3.7
CN1C(=O)CSc2ccc(NC(=O)Nc3cccnc3)cc21 | 19* | 0.7
CCCC(=O)N1c2ccccc2C(=C2SC(C(=O)OC)=C(C(=O)OC)S2)C(=S)C1(C)C | -4.6 | 0.88
O=C(Cn1cc2c(n1)CCCC2)NCCCN1CCCCCC1 | -0.14 | nt
CN(Cc1ccccc1)S(=O)(=O)c1cc2c3c(c1)CC(=O)N3CCC2 | nt | 1.4
Cc1nc2nc(NCc3ccc(OC(C)C)cc3)[nH]n2c(=O)c1Cl | -0.84 | -0.09
Cc1ccc(/C=C/c2nn3c(-c4ccco4)nnc3s2)cc1 | -1.8 | -1.3
Cc1ccccc1Nc1nc2ccccc2n2c(C)nnc12 | -1.5 | -0.44
O=c1[nH]cc(Cl)cc1Cl | 6.4* | nt
COc1ccccc1OCCn1c(=O)oc2ccccc21 | -1.3 | 5.2
C(=C\c1nn2c(-c3ccncc3)nnc2s1)/c1ccco1 | -1 | 26*
N#CC1=C2SCN(C3CCCC3)CN2C(=O)CC1c1ccc(F)cc1 (stereo not drawn) | 4* | 0.82
CCn1nc(-n2cnnc2)c(NC(=O)c2cccs2)c1C | 2.5 | 0.59
Fc1ccc(NC(=S)Nc2cccc3c(NC(=S)Nc4ccc(F)cc4)cccc23)cc1 | 18* | nt
c1ccc2c(OCCCOc3cccc4cccnc34)cccc2c1 | 6.2* | nt
C[C@](N)(Cc1ccc(O)cc1)C(=O)O | 0.99 | nt
CN(C)CCCNc1cc(N(C)CCO)c2noc3c2c1C(=O)c1ccccc1-3 | -4 | 7*
CCc1ccc2occ(CC(=O)Nc3sc4c(c3C(=O)NCc3ccco3)CCC4)c2c1 | 1.1 | -0.48
COc1cccc(C2CC(=O)N3CN(C4CCCC4)CSC3=C2C#N)c1 (stereo not drawn) | 5.7* | 2
CSc1ccc(C2CC(=O)N3CN(Cc4ccco4)CSC3=C2C#N)cc1 (stereo not drawn) | 2 | 0.97
COCC(=O)Nc1cccc2nsnc12 | nt | -0.7
CN(C)[C@@H]1C(=O)C(C(=O)NCN2CCCC2)=C(O)[C@@]2(O)C(=O)C3=C(O)c4c(O)cccc4[C@@](C)(O)C3CC12 (stereo partly drawn) | nt | 14*
COc1ccccc1NC(=O)N1c2ccccc2NC2=C(C(=O)CCC2)C1c1cccs1 (stereo not drawn) | nt | 2.6
COc1cc(OC)cc(C(=O)Nc2noc3ccccc23)c1 | -1.3 | 0.69
SMILES | CDC25B-CDK2 inh | HIV TAR-Tat
COc1ccccc1OCCSc1nc(-c2ccco2)nc2cc(=O)[nH]n12 | nt | -0.27
COc1ccc2c(c1)CC(NC(=O)N1CCCCC1)CO2 (stereo not drawn) | nt | 0.48
C=CCOC(=O)C1=C(C)Nc2[nH]c(=O)[nH]c(=O)c2C1c1ccc(CC)cc1 (stereo not drawn) | -1.7 | nt
COc1ccc(Cl)cc1-n1nnc(S(=O)(=O)c2ccc(C)c(C)c2)c1C | 1.4 | -0.83
COc1ccc2nc(NC(=O)c3nn(-c4ccccc4)ccc3=O)sc2c1 | 2.5 | 0.88
Cc1ccc(S(=O)(=O)Nc2cccc3ncccc23)cc1 | -1.5 | nt
O=C(O)c1cccc2cccc(C(=O)O)c12 | -1.3 | nt
Cc1noc(-c2ccc(C)c(S(=O)(=O)Nc3ccccc3)c2)n1 | nt | 1.3
O=C(Nc1nn2c(-c3ccccc3)nnc2s1)c1ccco1 | -1.9 | 17*
COc1ccc(-n2ccc(=O)c(C(=O)Nc3nnc(C(C)C)s3)n2)cc1 | -0.72 | -1.1
Cc1c(Cl)ccc2c(=O)c(C(=O)O)c[nH]c12 | -1.5 | 1.3
COc1cc(Br)c(CC2c3cc(OC)c(OC)cc3CCN2C)cc1OC (stereo not drawn) | nt | 0.98
CCOc1ccc(Nc2ncnc3sc(C(=O)O)c(C)c23)cc1 | nt | 4.7*
Nc1nc(-c2ccccc2)nn1C(=O)CCc1ccccc1 | 0.29 | -0.06
CCc1cc2c3c([nH]c2cc1S(=O)(=O)N(C)Cc1ccco1)CCCC3=O | nt | -6.5
COCCN1CCn2c(nc3cc(NC(=O)NC4CCCCC4)ccc32)C1 | 7* | -0.33
O=C(CSc1nc2ccccc2c(=O)[nH]1)NCc1ccc2c(c1)OCO2 | nt | 14*
COc1ccc(-c2cc3c4c(C)n(C)c(C)c4c(C)nn3c2)cc1 | 2 | 11*
CC(C)Cc1nn2cc(-c3ccc(Cl)cc3)nc2s1 | -1.5 | 0.22
COc1ccc(-n2ncc(C(=O)Nc3ccc4nccnc4c3)c2C)cc1 | -1.4 | nt
CCC(=O)Nc1ccc2[nH]c(=O)sc2c1 | nt | 0.81
COc1ccccc1-n1cnc2cc(NCc3ccco3)ccc21 | 6.2 | -0.57
O=C1CC(=O)Nc2cc(S(=O)(=O)Nc3ccc4c(c3)OCO4)ccc2N1 | nt | 18*
CCCCNc1ncnc2c1cnn2-c1cc(Cl)ccc1C | nt | 1.1
CN1CCc2nc3sc(C(=O)c4ccc(Cl)cc4)c(N)c3cc2C1 | 19* | -6.5
SMILES | CDC25B-CDK2 inh | HIV TAR-Tat
COc1ccc(-c2c(N)n[nH]c2C)cc1OC | -2.2 | 0.76
COc1ccc(C2C3=C(Nc4nc(N)[nH]c(=O)c42)c2ccccc2C3=O)cc1 (stereo not drawn) | 14* | 3.7*
CCn1cnc2cc(NCc3nc4ccccc4n3C)ccc21 | 2.5 | -0.54
O=c1[nH]c2ccc(S(=O)(=O)N3CCN(c4cccc(Cl)c4)CC3)cc2[nH]c1=O | 16 | 20*
C=CCN1/C(=C/c2cccc[n+]2C)Sc2ccccc21 | 0.99 | 6.7*
CCOc1cc(C)nc(N2CCC(C(=O)O)CC2)n1 | -1.8 | 1.5
O=C1C(Nc2ccc(F)cc2)=C(N2CCCCC2)C(=O)c2ccccc21 | 8* | nt
CN1CCc2cc(O)c(O)cc2C1Cc1ccc(O)c(O)c1 (stereo not drawn) | nt | 38*
Cc1ccc(Nc2c(-c3ccco3)nc3cccc(C)n23)cc1 | -0.05 | nt
COc1ccc(C2CC(=O)N3CN(C)CSC3=C2C#N)c(OC)c1 (stereo not drawn) | 5.2* | -1.3
CCOC(=O)C(C)Sc1nc(-c2ccc(F)cc2)nc2c1c(=O)n(C)c(=O)n2C (stereo not drawn) | -0.95 | nt
CCC(C)Nc1ncnc2sc(C(=O)O)c(C)c12 (stereo not drawn) | nt | 3.3
O=c1[nH]c(Nc2ccccc2)cc2ccccc12 | 16* | -7.4
Fc1ccc(C(NC2CCN(Cc3ccccc3)CC2)c2nnc(-c3ccccc3)o2)cc1 (stereo not drawn) | nt | 0.11

High-throughput results deposited in PubChem by Center for Chemical Genomics, University of Michigan.
